Test in all cases: NCI-60 one-dose screen, 48 h (100 = growth as untreated, 0 = no growth, -100 = all killed)
Common to all, as to settings: 10 µM unless noted

Assay [1] relates to NCI-H23 lung.
The test system of assay [2] is NCI-H226 lung.
Assay [3] relates to NCI-H322M lung.
The test system of assay [4] is HOP-62 NSCLC.
The test system of assay [5] is NCI-H460 lung.
Assay [6] concerns HOP-92 NSCLC.
In assay [7] the test system is NCI-H522 lung.
In assay [8] the test system is A549/ATCC NSCLC.
Assay [9] relates to 786-0 renal.
The subject of assay [10] is COLO 205 colon.
Assay [11] relates to DU-145 prostate.
Assay [12] relates to K-562 leukemia.
Assay [13] concerns MALME-3M melanoma.
For assay [14], the system named is MDA-MB-231 breast.
Assay [15] relates to RXF 393 renal.
Assay [16] relates to SF-268 CNS.
The subject of assay [17] is SF-295 CNS.
Assay [18] has as its system SF-539 CNS.
In assay [19] the test system is UACC-257 melanoma.
In assay [20] the test system is M14 melanoma.

This is part of a sample that, as a whole, favours compounds with a hit. Of some 83,000 tested, about 20% had one in any assay.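 Single-dose data. Exposure time 48 hours. Values below 10 considered active.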 Unmarked numbers belong to inactive results. The source made the active and inactive calls.

As to `O=C(OC[C@@H]1CO1)c1cccc2c(=O)c3ccccc3[nH]c12`, the growth in assay [1] is -58.5% (active); in assay [2], -24.6% (active); in assay [3] it was -13% (active); in assay [4], -26% (active); in assay [5] it was -21.8% (active); in assay [6] it was -25.5% (active). Also, the growth was -49.9% (active) in [7]; -20% (active) in [8]; -8.54% (active) in assay [9]; -37.3% (active) in assay [10]; -20.8% (active) in assay [11]; 4.46% (active) in assay [12]. The growth is -89.9% (active) in [13]; -28.1% (active) in [14]; -56.9% (active) in [15]; -31.3% (active) in assay [16]; -8.88% (active) in assay [17]; -38.6% (active) in assay [18]. The growth in assay [19] is -30.8% (active); in assay [20], -65.8% (active).

On to `O=C(O)CCCn1c(SCc2c(Cl)cccc2Cl)nc2ccsc2c1=O`, for which the growth in [1] is 33.6%; in [2], 43.4%; in [3], 48.3%; in [4] it was 45.2%; in assay [5], 10.2%; in assay [6], 24.5%. The growth is -3.68% (active) in [7]; 34.4% in assay [8]; 23.9% in [9]; 3.82% (active) in [10]; 3.54% (active) in assay [11]; 9.27% (active) in assay [12]. For the same compound, the growth in [13] was 47.7%; in [14], 42%; in [15] it was -27.9% (active); in [16], 39.5%; in assay [17], 14.6%; in assay [18] it was -20.1% (active). Besides, the growth was 68.4% in assay [19] and -11.1% (active) in [20].

`CCOc1ccc(NC(=O)c2cc(OC)c(OC)c(OC)c2)cc1`: the growth in assay [1] was 45.8%; in [2], 68.1%; in assay [3] it was 52.2%; in assay [4] it was 56.2%; in assay [5] it was 17.1%; in [6], 44.1%. The growth in assay [7] was 42.3%; in [8], 46.6%; in assay [9] it was 32.3%; in assay [10], 11.8%; in assay [11], 54%; in assay [12] it was 17%. Further, the growth in assay [13] is 38.2%; in assay [14] it was 62.7%; in assay [15] it was 39.8%; in assay [16] it was 47.6%; in [17], 26.2%; in assay [18], 23.5%. In addition, the results for the growth in assay [19] and in assay [20] were 50.1% and 16.5%, respectively.

Regarding `C=CCCC(=O)N1C=CC(=O)[C@H](O)[C@@H]1/C=C/c1ccccc1`, the growth is 52.8% [100 µM] in assay [1]; 26.8% [100 µM] in assay [2]; 59% [100 µM] in assay [3]; 35.3% [100 µM] in assay [4]; 15.2% [100 µM] in assay [5]; 70.6% [100 µM] in assay [6]. Besides, the growth in assay [7] was 74.1% [100 µM]; in assay [8], 52% [100 µM]; in assay [9] it was 14.2% [100 µM]; in [10], 34% [100 µM]; in assay [11] it was 35.7% [100 µM]; in [12], 26.3% [100 µM]. The growth was 89.3% [100 µM] in assay [13]; 52.3% [100 µM] in assay [14]; 78.9% [100 µM] in assay [15]; 35.9% [100 µM] in assay [16]; 33.4% [100 µM] in assay [17]; 19.2% [100 µM] in assay [18]. The growth was 64.9% [100 µM] in assay [19] and -19.8% [100 µM] (active) in [20].

Regarding `COc1ccc2nc3ccccc3c(NCc3ccc(F)cc3)c2c1`, the growth in assay [1] is 14%; in assay [2] it was 30%; in [3] it was 22.6%; in assay [4], 28.2%; in assay [5], 5.47% (active); in assay [6] it was -11.3% (active). In addition, the growth in [7] was 18.2%; in assay [8], 19.7%; in assay [9] it was 6.83% (active); in assay [10] it was -54.4% (active); in assay [11], 16.5%; in assay [12], 1.95% (active). Besides, the growth in assay [13] is -5.2% (active); in assay [14], 16.7%; in assay [15], -18.9% (active); in [16] it was 34.6%; in assay [17], 14.4%; in [18] it was 3.85% (active). In addition, the values for the growth in [19] and in assay [20] were -11.1% (active) and 15.3%, respectively.

In the case of `c1ccc(CCc2ccccc2-c2cc(-c3ccccc3)on2)cc1`, the growth is 75.1% in assay [1]; 96.5% in [2]; 87% in assay [3]; 96.5% in assay [4]; 82.4% in assay [5]; 103% in [6]. In addition, the growth in assay [7] is 80.1%; in assay [8], 97.7%; in assay [9], 94.5%; in assay [10], 100%; in assay [11] it was 92%; in assay [12] it was 71.2%. The growth is 102% in assay [13]; 84.3% in assay [14]; 94.2% in assay [15]; 97.1% in [16]; 96.3% in assay [17]; 93.8% in assay [18]. The growth is 99.9% in assay [19] and 87.8% in [20].

As to `Cc1nc2sc(C(=O)Nc3cccc(Cl)c3)c(N)c2cc1C(O)c1ccccc1` (stereo not given), the growth in assay [1] was 32%; in assay [2], 54.1%; in assay [3] it was 60.2%; in assay [4] it was 45.3%; in [5] it was 6.05% (active); in assay [6], 77.2%. Moreover, the growth is 3.93% (active) in [7]; 21.1% in [8]; 36.8% in [9]; 20.8% in assay [10]; 19.7% in assay [11]; 6.94% (active) in assay [12]. The growth in [13] is 49.7%; in assay [14] it was 22.3%; in [15] it was 27.7%; in assay [16] it was 42.3%; in assay [17], 28.8%; in [18], -3.45% (active). Further, the growth is 35% in assay [19] and 15% in [20].

The record behind these values is PubChem BioAssay (NCI).
